Experimental data: ChEMBL document CHEMBL5606458, “ASAP - ZIKV NS2B-NS3 protease fluorescence single point” (2024)
About 160 (5.9%) of roughly 2,700 compounds showed an effect of 50% or more. What follows is part of a selection rich in strong results, with near analogues and random picks from the rest.

Molecular target: Nonstructural protein 3 (Zika virus) (UniProt A0A024AXB9)
[1] = PRVABC59, Concentration 50.0 uM, Number of replicates 1.0

Chain of Nonstructural protein 3 (Zika virus) (A0A024AXB9 as listed by the source): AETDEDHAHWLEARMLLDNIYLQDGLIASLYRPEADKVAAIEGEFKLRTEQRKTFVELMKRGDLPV

In the case of `N=C(N)NCCC[C@H](NC(=O)[C@H](Cc1ccc(CN)cc1)NC(=O)c1ccccc1)B(O)O`, the inhibition (PRVABC59, Concentration 10.0 uM, Number of replicates 3.0, Standard deviation 0.04927937550217375 %) was 100%, the inhibition (PRVABC59, Concentration 49.5 uM, Number of replicates 2.0, Standard deviation 0.010099059252786384 %) was 99.8% and the inhibition (PRVABC59, Concentration 49.5 uM, Number of replicates 2.0, Standard deviation 0.01807256864147136 %) was 99.7%. It also gave an inhibition (PRVABC59, Concentration 49.5 uM, Number of replicates 2.0, Standard deviation 0.060713041042124986 %) of 99.8%, an inhibition (PRVABC59, Concentration 49.5 uM, Number of replicates 2.0, Standard deviation 0.06905879139685818 %) of 99.8% and an inhibition (PRVABC59, Concentration 49.5 uM, Number of replicates 2.0, Standard deviation 0.08298276144570521 %) of 99.9%. It also gave an inhibition (PRVABC59, Concentration 49.5 uM, Number of replicates 2.0, Standard deviation 0.10271153264626066 %) of 99.3%, an inhibition (PRVABC59, Concentration 49.5 uM, Number of replicates 2.0, Standard deviation 0.1066443393745092 %) of 99.6% and an inhibition (PRVABC59, Concentration 49.95 uM, Number of replicates 2.0, Standard deviation 0.961660259200824 %) of 101%. The inhibition (PRVABC59, Concentration 99.01 uM, Number of replicates 2.0, Standard deviation 0.020192723708963373 %) was 99.9%, the inhibition (PRVABC59, Concentration 99.01 uM, Number of replicates 2.0, Standard deviation 0.05005292294196158 %) was 99.7% and the inhibition (PRVABC59, Concentration 99.01 uM, Number of replicates 2.0, Standard deviation 0.0511966198231532 %) was 99.7%. The inhibition (PRVABC59, Concentration 99.01 uM, Number of replicates 2.0, Standard deviation 0.06657179015992734 %) was 99.4%, the inhibition (PRVABC59, Concentration 99.01 uM, Number of replicates 2.0, Standard deviation 0.07055854485426984 %) was 99.9% and the inhibition (PRVABC59, Concentration 99.01 uM, Number of replicates 2.0, Standard deviation 0.0908591644954211 %) was 99.8%. It also gave an inhibition (PRVABC59, Concentration 99.01 uM, Number of replicates 2.0, Standard deviation 0.09853596007058937 %) of 100%, an inhibition (PRVABC59, Concentration 99.9 uM, Number of replicates 2.0, Standard deviation 0.9426813647289743 %) of 101% and an inhibition (PRVABC59, Concentration 198.0 uM, Number of replicates 2.0, Standard deviation 0.016157415845136337 %) of 99.7%. The inhibition (PRVABC59, Concentration 198.0 uM, Number of replicates 2.0, Standard deviation 0.0195885064887112 %) was 99.5%, the inhibition (PRVABC59, Concentration 198.0 uM, Number of replicates 2.0, Standard deviation 0.04517602680706901 %) was 99.6% and the inhibition (PRVABC59, Concentration 198.0 uM, Number of replicates 2.0, Standard deviation 0.06178660556739447 %) was 99.7%. It also gave an inhibition (PRVABC59, Concentration 198.0 uM, Number of replicates 2.0, Standard deviation 0.09594645769808005 %) of 99.7%, an inhibition (PRVABC59, Concentration 198.0 uM, Number of replicates 2.0, Standard deviation 0.10841922745899998 %) of 99.2% and an inhibition (PRVABC59, Concentration 198.0 uM, Number of replicates 2.0, Standard deviation 0.1903446087692639 %) of 99.7%.
`NCc1ccc(C[C@H](NC(=O)c2ccccc2)C(=O)N2CCCCC2)cc1` was tested, and the inhibition (PRVABC59, Concentration 49.5 uM, Number of replicates 2.0, Standard deviation 1.7023364994641166 %) was 7.06%, the inhibition (PRVABC59, Concentration 99.01 uM, Number of replicates 2.0, Standard deviation 1.0175975565444826 %) was 12.7% and the inhibition (PRVABC59, Concentration 198.0 uM, Number of replicates 2.0, Standard deviation 2.6267332126099125 %) was 22%.
In the case of `NCc1ccc(C[C@H](NC(=O)c2ccccc2)C(=O)Nc2cccc(CN)c2)cc1`, the inhibition (PRVABC59, Concentration 49.5 uM, Number of replicates 2.0, Standard deviation 1.4806761079016821 %) was 29.4%, the inhibition (PRVABC59, Concentration 99.01 uM, Number of replicates 2.0, Standard deviation 0.13484294125181392 %) was 48.1% and the inhibition (PRVABC59, Concentration 198.0 uM, Number of replicates 2.0, Standard deviation 0.4356460105984289 %) was 65.1%.
`O=C(/C=C/c1ccccc1)C(=O)N1CCN(CCc2ccccc2)CC1` gave an inhibition (PRVABC59, Concentration 49.5 uM, Number of replicates 2.0, Standard deviation 0.08274041706676757 %) of 1.32%, an inhibition (PRVABC59, Concentration 99.01 uM, Number of replicates 2.0, Standard deviation 0.30038362391023454 %) of 6.15% and an inhibition (PRVABC59, Concentration 198.0 uM, Number of replicates 2.0, Standard deviation 0.5414096494264544 %) of 13.3%. It also gave an inhibition (PRVABC59, Concentration 200.0 uM, Number of replicates 1.0) of 96.2%.
`Nc1ccc(/C=C/C(=O)C(=O)N2CCN(CCc3ccccc3)CC2)cc1` was tested, and the inhibition (PRVABC59, Concentration 49.5 uM, Number of replicates 2.0, Standard deviation 1.009989544626084 %) was 23.1%, the inhibition (PRVABC59, Concentration 99.01 uM, Number of replicates 2.0, Standard deviation 0.19781370467497048 %) was 38.5% and the inhibition (PRVABC59, Concentration 198.0 uM, Number of replicates 2.0, Standard deviation 0.599146111439346 %) was 56%.
Molecule `O=Cc1ccc(N2CCC(C(=O)N3CCN(CCc4ccccc4)CC3)CC2)cc1` has an inhibition [1] of 37.9%.
For `OCCOc1cc(COc2cccnc2F)nc(N2CCNCC2)n1`, the inhibition (PRVABC59, Concentration 49.5 uM, Number of replicates 2.0, Standard deviation 1.0649598246775087 %) was 10.8%, the inhibition (PRVABC59, Concentration 99.01 uM, Number of replicates 2.0, Standard deviation 1.1158273619074888 %) was 21.6% and the inhibition (PRVABC59, Concentration 198.0 uM, Number of replicates 2.0, Standard deviation 0.21003831379185828 %) was 36.7%.
`NC(=O)c1cn(C[C@H]2CCCN2c2ccnc3ccccc23)nn1` was tested, and the inhibition (PRVABC59, Concentration 49.5 uM, Number of replicates 2.0, Standard deviation 1.7032876695413104 %) was 13.6%, the inhibition (PRVABC59, Concentration 99.01 uM, Number of replicates 2.0, Standard deviation 1.9821170579482856 %) was 21.5% and the inhibition (PRVABC59, Concentration 198.0 uM, Number of replicates 2.0, Standard deviation 3.129764278957135 %) was 35.6%.
Molecule `CS(=O)(=O)c1ccc(N2CCN(C(=O)C3CCN(c4ccc(C=O)cc4)CC3)CC2)c([N+](=O)[O-])c1` has an inhibition [1] of 38.3%.
For `O=Cc1ccc(N2CCC(C(=O)N3CCN(c4ccc([N+](=O)[O-])cc4C(F)(F)F)CC3)CC2)cc1`, the inhibition [1] was 51.4%.
Work on `O=Cc1ccc(N2CCC(C(=O)N3CCC(CCN4CCCC4)CC3)CC2)cc1` yielded an inhibition [1] of 40.2%.
Molecule `Fc1ncccc1OCc1cc(Cl)nc(N2CCNCC2)n1` has an inhibition (PRVABC59, Concentration 49.5 uM, Number of replicates 2.0, Standard deviation 1.0140201320428779 %) of 15.1%, an inhibition (PRVABC59, Concentration 99.01 uM, Number of replicates 2.0, Standard deviation 1.7990689115932277 %) of 28.4% and an inhibition (PRVABC59, Concentration 198.0 uM, Number of replicates 2.0, Standard deviation 0.8686404786633404 %) of 49%.
In the case of `COc1ccc(S(=O)(=O)n2nc(OC(=O)c3cccc(-c4ccccc4Cl)c3)cc2N)cc1`, the inhibition (PRVABC59, Concentration 49.5 uM, Number of replicates 2.0, Standard deviation 0.015159378472398365 %) was 94.1%, the inhibition (PRVABC59, Concentration 99.01 uM, Number of replicates 2.0, Standard deviation 0.0016885713387404585 %) was 94.1% and the inhibition (PRVABC59, Concentration 198.0 uM, Number of replicates 2.0, Standard deviation 0.07411371581986076 %) was 93.9%.
`c1ccc(-c2csc(C3CCN(Cc4c[nH]c5ccccc45)CC3)n2)cc1` showed an inhibition (PRVABC59, Concentration 49.5 uM, Number of replicates 2.0, Standard deviation 0.9101885047505917 %) of 64.4%, an inhibition (PRVABC59, Concentration 99.01 uM, Number of replicates 2.0, Standard deviation 0.676804208631579 %) of 66.1% and an inhibition (PRVABC59, Concentration 198.0 uM, Number of replicates 2.0, Standard deviation 0.5886424424408551 %) of 66.1%.
Molecule `c1ccc2oc(C3CCN(Cc4c[nH]c5ccccc45)CC3)nc2c1` has an inhibition (PRVABC59, Concentration 49.5 uM, Number of replicates 2.0, Standard deviation 0.07645236015003325 %) of 37.2%, an inhibition (PRVABC59, Concentration 99.01 uM, Number of replicates 2.0, Standard deviation 0.17318915555138958 %) of 54.7% and an inhibition (PRVABC59, Concentration 198.0 uM, Number of replicates 2.0, Standard deviation 0.13417938126885842 %) of 70.9%.
Work on `Cc1nc(C2CCN(Cc3c[nH]c4ccccc34)CC2)sc1C(=O)O` yielded an inhibition (PRVABC59, Concentration 49.5 uM, Number of replicates 2.0, Standard deviation 1.7503606417061577 %) of 29.1%, an inhibition (PRVABC59, Concentration 99.01 uM, Number of replicates 2.0, Standard deviation 0.7623791698480982 %) of 49% and an inhibition (PRVABC59, Concentration 198.0 uM, Number of replicates 2.0, Standard deviation 0.018153490590612276 %) of 66.9%.
